Conditions in all cases: mRNA level, 48 h; actives raise or lower the signal
Read-out in assay [1]: Forkhead box O1 (FOXO1), FOXO1 (gene 2308)
Briefly: LTEA_HepaRG_FOXO1: Life Technologies and Expression Analysis (LTEA) Assay for Forkhead box O1 (FOXO1) using HepaRG (AID 2283456). An outline of the steps: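 Using one lot of HepaRG hepatic cells kept in 0.5% DMSO, the team applied test chemicals in duplicate, half-log dilutions from 100 uM, for 48 h. Expression, normalised to ACTB/GAPDH/POLR2A, was compared with vehicle in either direction.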

Read-out in assay [2]: growth arrest and DNA damage 45 (GADD45A), GADD45A (gene 1647)
Briefly: LTEA_HepaRG_GADD45A: Life Technologies and Expression Analysis (LTEA) Assay for growth arrest and DNA damage 45 (GADD45A) using HepaRG (AID 2283458). In short, it runs like this:
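Eight-point concentration-response in HepaRG cells: 48 h chemical exposure, 0.5% DMSO vehicle, top dose 100 uM. Normalized qRT-PCR mRNA readout with bidirectional fitting relative to DMSO.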

Read-out in assay [3]: Forkhead box O3 (FOXO3), FOXO3 (gene 2309)
Briefly: LTEA_HepaRG_FOXO3: Life Technologies and Expression Analysis (LTEA) Assay for Forkhead box O3 (FOXO3) using HepaRG (AID 2283459). In short, it runs like this:
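Gene-expression endpoint: FOXO3 transcript level by qRT-PCR in HepaRG cultures treated 48 h with chemicals up to 100 uM (half-log, 0.5% DMSO vehicle).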

Read-out in assay [4]: ABC Transporter (ABCB1), ABCB1 (gene 5243)
The assay can be described thus: LTEA_HepaRG_ABCB1: Life Technologies and Expression Analysis (LTEA) Assay for ABC Transporter (ABCB1) using HepaRG (AID 2283460). An outline of the steps:
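Human liver HepaRG line treated 48 h with up to 100 uM compound (eight half-log points, 0.5% DMSO); ABCB1 mRNA change fitted bidirectionally against DMSO controls.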

Read-out in assay [5]: growth arrest and DNA damage 45 (GADD45B), GADD45B (gene 4616)
Briefly: LTEA_HepaRG_GADD45B: Life Technologies and Expression Analysis (LTEA) Assay for growth arrest and DNA damage 45 (GADD45B) using HepaRG (AID 2283461). An outline of the steps:
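Differentiated HepaRG cells, plated 48 h then switched to serum-free induction medium, were exposed 48 h in duplicate to eight half-log concentrations from 100 uM in 0.5% DMSO; mRNA quantified by qRT-PCR, normalized to ACTB/GAPDH/POLR2A, bidirectional fit versus DMSO.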

Read-out in assay [6]: ABC Transporter (ABCC3), ABCC3 (gene 8714)
Briefly: LTEA_HepaRG_ABCC3: Life Technologies and Expression Analysis (LTEA) Assay for ABC Transporter (ABCC3) using HepaRG (AID 2283462). An outline of the steps: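 HepaRG cells in serum-free induction medium were exposed for 48 h in duplicate to 8-point half-log concentrations topping at 100 uM in 0.5% DMSO. ABCC3 mRNA was measured by qRT-PCR normalized to ACTB, GAPDH and POLR2A, with bidirectional fitting versus DMSO.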

Read-out in assay [7]: ABC Transporter (ABCB11), ABCB11 (gene 8647)
Briefly: LTEA_HepaRG_ABCB11: Life Technologies and Expression Analysis (LTEA) Assay for ABC Transporter (ABCB11) using HepaRG (AID 2283463). In short, it runs like this:
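Using HepaRG cultures held in 0.5% DMSO, chemicals were tested at half-log dilutions from 100 uM for 48 h. Induction or suppression of ABCB11 mRNA, normalized to ACTB, GAPDH and POLR2A, was fitted bidirectionally against vehicle.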

Read-out in assay [8]: ABC Transporter (ABCC2), ABCC2 (gene 1244)
Briefly: LTEA_HepaRG_ABCC2: Life Technologies and Expression Analysis (LTEA) Assay for ABC Transporter (ABCC2) using HepaRG (AID 2283464). An outline of the steps:
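HepaRG cells were plated 48 h, switched to serum-free induction medium, then exposed in duplicate for 48 h to 8 concentrations (top 100 uM, half-log steps, 0.5% DMSO). ABCC2 mRNA was measured by qRT-PCR normalized to ACTB/GAPDH/POLR2A; bidirectional fitting versus DMSO.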

Read-out in assay [9]: Broad substrate specificity ATP-binding cassette transporter ABCG2 (Homo sapiens) (UniProt Q9UNQ0)
The assay can be described thus: LTEA_HepaRG_ABCG2: Life Technologies and Expression Analysis (LTEA) Assay for ABC Transporter (ABCG2) using HepaRG (AID 2283465). An outline of the steps:
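Gene expression of ABCG2 in HepaRG liver cells is quantified by qRT-PCR following 48 h exposure across an eight-point series topping at 100 uM. Values come from bidirectional fitting relative to DMSO vehicle.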

Read-out in assay [10]: ATP-citrate lyase (ACLY), ACLY (gene 47)
The assay can be described thus: LTEA_HepaRG_ACLY: Life Technologies and Expression Analysis (LTEA) Assay for ATP-citrate lyase (ACLY) using HepaRG (AID 2283466). In short, it runs like this:
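ACLY expression changes in human HepaRG liver cells are quantified by qRT-PCR after 48 h exposure to test chemicals (maximum 100 uM, half-log steps). Values are fitted in both directions relative to 0.5% DMSO vehicle.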

Read-out in assay [11]: Peroxisomal acyl-coenzyme A oxidase 1 (ACOX1) gene, ACOX1 (gene 51)
Briefly: LTEA_HepaRG_ACOX1: Life Technologies and Expression Analysis (LTEA) Assay for Peroxisomal acyl-coenzyme A oxidase 1 (ACOX1) gene using HepaRG (AID 2283467). An outline of the steps:
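Human HepaRG hepatic cultures, 48 h treatment with test chemicals up to 100 uM. ACOX1 expression read by qRT-PCR relative to 0.5% DMSO vehicle.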

Read-out in assay [12]: Alkaline Phosphatase, Placental (ALPP) gene, ALPP (gene 250)
The assay can be described thus: LTEA_HepaRG_ALPP: Life Technologies and Expression Analysis (LTEA) Assay for Alkaline Phosphatase, Placental (ALPP) gene using HepaRG (AID 2283468). In short, it runs like this:
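Differentiated human HepaRG cells were plated and cultured 48 h, then exposed in duplicate for 48 h in serum-free induction medium to eight half-log concentrations from 100 uM in 0.5% DMSO. ALPP mRNA was measured by TaqMan qRT-PCR, normalized to ACTB, GAPDH, POLR2A.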

Read-out in assay [13]: Bcl-2 (BAD) gene, BAD (gene 572)
The assay can be described thus: LTEA_HepaRG_BAD: Life Technologies and Expression Analysis (LTEA) Assay for Bcl-2 (BAD) gene using HepaRG (AID 2283469). An outline of the steps: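 Activity values reflect up- or down-regulation of BAD mRNA in human HepaRG hepatic cells treated 48 h in serum-free medium, with eight-point half-log dosing capped at 100 uM and 0.5% DMSO vehicle.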

Read-out in assay [14]: Bcl-2 (BAX) gene, BAX (gene 581)
Briefly: LTEA_HepaRG_BAX: Life Technologies and Expression Analysis (LTEA) Assay for Bcl-2 (BAX) gene using HepaRG (AID 2283470). In short, it runs like this: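 Human HepaRG cells treated in duplicate for 48 h across eight concentrations (max 100 uM, 0.5% DMSO); BAX expression measured by qRT-PCR.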

Read-out in assay [15]: adenosine kinase (ADK) gene, ADK (gene 132)
Briefly: LTEA_HepaRG_ADK: Life Technologies and Expression Analysis (LTEA) Assay for adenosine kinase (ADK) gene using HepaRG (AID 2283471). An outline of the steps: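 HepaRG (human liver), 48 h chemical exposure, 8-pt half-log series, top 100 uM, 0.5% DMSO vehicle. Readout: ADK mRNA by qRT-PCR vs housekeeping genes; bidirectional curve fit relative to DMSO baseline.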

Read-out in assay [16]: Alpha-fetoprotein (AFP) gene, AFP (gene 174)
Briefly: LTEA_HepaRG_AFP: Life Technologies and Expression Analysis (LTEA) Assay for Alpha-fetoprotein (AFP) gene using HepaRG (AID 2283472). An outline of the steps:
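Measures AFP mRNA change in HepaRG after 48 h chemical exposure (8 half-log concentrations, highest 100 uM, 0.5% DMSO). Fold change relative to DMSO, fitted in both directions.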

Read-out in another assay: BCL2L11 (gene 10018)
Briefly: LTEA_HepaRG_BCL2L11: Life Technologies and Expression Analysis (LTEA) Assay for Bcl-2 (BCL2L11) gene using HepaRG (AID 2283473). In short, it runs like this: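 Differentiated human HepaRG cells in serum-free induction medium were exposed in duplicate for 48 h to eight concentrations (top 100 uM, half-log steps, 0.5% DMSO). BCL2L11 mRNA was quantified by TaqMan qRT-PCR, normalized to ACTB/GAPDH/POLR2A, bidirectional fit versus DMSO.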

Read-out in assay [17]: Apoptosis regulator Bcl-2 (Homo sapiens) (UniProt P10415)
Briefly: LTEA_HepaRG_BCL2: Life Technologies and Expression Analysis (LTEA) Assay for Bcl-2 gene using HepaRG (AID 2283475). In short, it runs like this: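 Each chemical was tested in duplicate on HepaRG cultures held in serum-free induction medium for 48 h, highest concentration 100 uM with half-log dilutions. Transcript levels came from multiplexed qRT-PCR, normalised to housekeeping genes; activity was scored in either direction relative to DMSO.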

Read-out in assay [18]: Bcl-2 (BID) gene, BID (gene 637)
Briefly: LTEA_HepaRG_BID: Life Technologies and Expression Analysis (LTEA) Assay for Bcl-2 (BID) gene using HepaRG (AID 2283476). An outline of the steps:
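Assay used HepaRG hepatic cells treated 48 h in serum-free medium with half-log dilutions from 100 uM. Endpoint: BID mRNA, qRT-PCR, normalized to ACTB/GAPDH/POLR2A.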

SMILES strings stand for the structures. Active and inactive are the calls of the source. The calls were made as follows: active = hit-call score of the fitted dose curve at least 0.9, where 1 is the maximum; inactive = score below 0.9.

Sequence of Broad substrate specificity ATP-binding cassette transporter ABCG2 (Homo sapiens) (Q9UNQ0 whole entry, looked up): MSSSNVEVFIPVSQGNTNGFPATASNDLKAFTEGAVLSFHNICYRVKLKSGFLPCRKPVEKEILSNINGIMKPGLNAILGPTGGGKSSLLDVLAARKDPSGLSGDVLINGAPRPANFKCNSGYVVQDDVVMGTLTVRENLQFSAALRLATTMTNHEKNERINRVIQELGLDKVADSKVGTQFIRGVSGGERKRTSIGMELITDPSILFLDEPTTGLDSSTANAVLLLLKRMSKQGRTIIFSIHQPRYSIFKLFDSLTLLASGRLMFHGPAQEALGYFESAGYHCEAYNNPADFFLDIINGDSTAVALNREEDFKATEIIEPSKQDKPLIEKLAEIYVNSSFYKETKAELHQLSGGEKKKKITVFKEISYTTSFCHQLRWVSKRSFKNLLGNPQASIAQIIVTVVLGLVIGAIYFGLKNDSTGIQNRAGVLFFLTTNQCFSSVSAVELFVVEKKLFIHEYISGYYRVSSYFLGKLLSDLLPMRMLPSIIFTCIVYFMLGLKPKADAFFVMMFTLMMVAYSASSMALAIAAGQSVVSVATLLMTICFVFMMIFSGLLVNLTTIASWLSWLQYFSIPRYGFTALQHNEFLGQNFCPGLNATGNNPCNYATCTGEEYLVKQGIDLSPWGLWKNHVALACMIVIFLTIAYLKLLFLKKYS
Sequence of Apoptosis regulator Bcl-2 (Homo sapiens) (P10415 whole entry, looked up): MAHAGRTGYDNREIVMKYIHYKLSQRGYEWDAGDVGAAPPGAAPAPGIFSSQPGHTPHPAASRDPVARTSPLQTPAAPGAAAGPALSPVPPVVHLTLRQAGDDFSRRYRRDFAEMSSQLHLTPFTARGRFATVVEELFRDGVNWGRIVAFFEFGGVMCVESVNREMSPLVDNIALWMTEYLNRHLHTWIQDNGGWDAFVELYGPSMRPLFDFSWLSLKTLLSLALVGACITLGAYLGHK

Consider `CC(C)(c1ccccc1)c1ccc(O)c(C(C)(C)c2ccccc2)c1`, for which the call in assay [1], in assay [2], in assay [3], in assay [5], in assay [6] and in assay [10] was inactive. Further, the compound was classed as inactive (in assay [12]; in assay [13]; in assay [14]; in assay [15]; with BCL2L11 (gene 10018); in assay [18]). Besides, the half-maximal activity concentration (AC50) is 22.1 µM (active) in [4]; 43.1 µM (active) in assay [7]; 12.7 µM (active) in [8]; 36.2 µM (active) in assay [9]; 50 µM (active) in assay [11]; 68.7 µM (active) in [16]. The AC50 in [17] is 81.6 µM (active).

In the case of `C[C@@H]1C[C@@H]([C@H](O)CC2CC(=O)NC(=O)C2)C(=O)[C@@H](C)C1`, the result (in [1]; in the assay with BCL2L11 (gene 10018); in assay [17]) was inactive. Also, the half-maximal activity concentration (AC50) in assay [2] is 50 µM (active); in assay [3], 34.3 µM (active); in assay [4], 83.5 µM (active); in assay [5], 22.3 µM (active); in assay [6], 0.921 µM (active); in assay [7], 4.26 µM (active). Besides, the AC50 is 27.3 µM (active) in assay [8]; 10.4 µM (active) in assay [9]; 9.23 µM (active) in [10]; 50 µM (active) in [11]; 73.8 µM (active) in assay [12]; 9.92 µM (active) in assay [14]. In addition, the concentration at half-maximal activity (AC50) is 81.2 µM (active) in [15], 15.5 µM (active) in [16] and 50 µM (active) in assay [18].

Regarding `CCC(C)(C)c1ccc(O)c(C(C)(C)CC)c1`, the compound was called inactive in assay [1], in assay [2], in assay [3], in [4], in [5] and in assay [6]. Also, the compound was classed as inactive in [7], in assay [8], in [9], in assay [10], in [11] and in assay [12]. Further, the compound was classed as inactive (in [13]; in assay [14]; in assay [15]; in [16]; with BCL2L11 (gene 10018); in assay [17]). Moreover, in [18], the compound was classed as inactive.

Regarding `CCCCCCCCc1ccc(O)cc1`, the call in assay [1], in assay [2], in assay [3], in [4], in assay [5] and in [6] was inactive. The compound was classed as inactive in [7], in [8], in assay [9], in [10], in assay [11] and in assay [12]. Besides, the call (in assay [13]; in assay [14]; in [15]; in [16]; with BCL2L11 (gene 10018); in assay [17]) was inactive. The call in [18] was inactive.

By AC50 is commonly meant the midpoint of the concentration-response curve, whichever way the signal moves.

The values above are taken from PubChem BioAssay (EPA / NIEHS).
